Test systems include T-47D breast; BT-549 breast; MDA-MB-435 melanoma; SW-620 colon; MCF7 breast; HCT-116 colon; KM12 colon; HCC-2998 colon.
Holding throughout (assay): NCI-60 one-dose screen, 48 h (100 = growth as untreated, 0 = no growth, -100 = all killed)
Holding throughout (conditions): 10 µM unless noted

Structures are written as SMILES. This is part of a sample that, as a whole, favours compounds with a hit. Of some 83,000 tested, about 20% had one in any assay.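 The endpoint reported here, percent growth, reads 100 for growth as untreated, 0 for no net growth and -100 for all cells dead.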 Values without a mark were called inactive. The source made the active and inactive calls. How the source made its calls: active means growth percent below 10; inactive means the rest.

On to `COc1ccc(Nc2ncnc3c2sc2nc(C)cc(C)c23)cc1`, for which the growth with T-47D breast was 89.6%; in the assay with BT-549 breast, 104%; in the assay on MDA-MB-435 melanoma, 98.7%; with SW-620 colon, 108%; with MCF7 breast, 80.1%; with HCT-116 colon, 90.4%. The growth in the assay with KM12 colon was 96.7%.
Take `C[C@@H]1C[C@H](N)C[C@H](c2ccncc2NC(=O)c2ccc(F)c(-c3c(F)cccc3F)n2)C1`: the growth is 4.14% (active) in the assay with T-47D breast; 51.2% in the assay on BT-549 breast; 34.5% in the assay with MDA-MB-435 melanoma; 45.5% in the assay with SW-620 colon; 40.2% in the assay with MCF7 breast; 48.1% in the assay on HCT-116 colon. Further, the growth in the assay on KM12 colon was 48.3%.
Take `O=C(NCC(c1ccsc1)N1CCCCCC1)c1ccc(C(F)(F)F)cc1` (centres undefined): the growth is 91.7% with T-47D breast; 99.8% with BT-549 breast; 91.8% in the assay on MDA-MB-435 melanoma; 94.5% with MCF7 breast; 88.9% with HCT-116 colon; 102% in the assay with HCC-2998 colon. In the assay with KM12 colon, the growth was 76.8%.
Take `COc1ccc(C2C3=C(COC3=O)N(CCO)c3cc(OC)c(OC)cc32)cc1` (centres undefined): the growth is 91.3% in the assay with T-47D breast; 100% in the assay on BT-549 breast; 112% in the assay with MDA-MB-435 melanoma; 101% in the assay on SW-620 colon; 103% with MCF7 breast; 103% with HCT-116 colon. The growth in the assay with KM12 colon was 106%.
Regarding `O=C(/C=C/c1ccccc1)n1c(-c2ccccc2)nc2ccccc21`, the growth with T-47D breast is 97.3%; with BT-549 breast it was 112%; with MDA-MB-435 melanoma, 99.9%; with SW-620 colon, 102%; in the assay on MCF7 breast, 97.5%; with HCT-116 colon it was 109%. In the assay with KM12 colon, the growth is 104%.
As for `Clc1cn2cc(-c3ccc(Cl)c(Cl)c3Cl)nc2s1`, the growth with T-47D breast is 71.8%; in the assay on BT-549 breast it was 129%; in the assay on MDA-MB-435 melanoma it was 88.1%; with MCF7 breast, 87.8%; in the assay with HCT-116 colon it was 96.9%; in the assay on HCC-2998 colon, 106%. The growth in the assay with KM12 colon is 111%.
Regarding `COc1ccc(NC(=O)C2c3ccccc3C(=O)N(CC(C)C)C2c2cccs2)cc1` (centres undefined), the growth with T-47D breast is 102%; in the assay with BT-549 breast, 98.9%; in the assay on MDA-MB-435 melanoma it was 103%; in the assay with MCF7 breast, 82.3%; in the assay with HCT-116 colon, 93.3%; in the assay on HCC-2998 colon it was 93.3%.
As to `F`, the growth was 18.2% [6.87 mM] in the assay with T-47D breast; 5.2% [6.87 mM] (active) in the assay on BT-549 breast; -26.3% [6.87 mM] (active) in the assay with MDA-MB-435 melanoma; 30.7% [6.87 mM] with MCF7 breast; 8.71% [6.87 mM] (active) in the assay with HCT-116 colon; 24.4% [6.87 mM] in the assay with HCC-2998 colon. Also, the growth in the assay with KM12 colon was 9.89% [6.87 mM] (active).
Consider `Cc1nn(-c2ccc(Cl)cc2)c(=O)n1CCN1CCOCC1`, for which the growth is 78.3% in the assay with T-47D breast; 61.5% in the assay on BT-549 breast; 84.9% in the assay on MDA-MB-435 melanoma; 73.4% in the assay with MCF7 breast; 29.5% in the assay on HCT-116 colon; 91.3% with HCC-2998 colon.
As for `O=C(N=Nc1c(Cl)c(O)c2ccccc2c1O)C(=O)Nc1cccc(C(F)(F)F)c1`, the growth was 44.9% in the assay with T-47D breast; 69% with BT-549 breast; -29.3% (active) in the assay with MDA-MB-435 melanoma; -4.71% (active) with MCF7 breast; 33.1% in the assay with HCT-116 colon; 96.2% in the assay with HCC-2998 colon. Further, in the assay with KM12 colon, the growth was 53.6%.
With `O=[N+]([O-])c1ccccc1CN1CCCCC1`, the growth with T-47D breast was 115%; in the assay on BT-549 breast, 98.4%; in the assay on MDA-MB-435 melanoma, 109%; with MCF7 breast, 108%; in the assay with HCT-116 colon it was 106%; in the assay on HCC-2998 colon, 101%. The growth with KM12 colon is 128%.
Consider `O=C1OC(c2ccc(-c3ccccc3)cc2)=C/C1=C/c1c(Cl)cccc1Cl`, for which the growth was 91.3% with T-47D breast; 104% with MDA-MB-435 melanoma; 95.9% with SW-620 colon; 76% in the assay on MCF7 breast; 63% with HCT-116 colon; 102% in the assay with HCC-2998 colon. Further, the growth in the assay on KM12 colon was 94.1%.
On to `N#Cc1c(N)n(C2OC(CO)C(O)C2O)c2ncnc(N)c12` (centres undefined), for which the growth in the assay with T-47D breast was -46.2% (active); in the assay on MDA-MB-435 melanoma, -58.4% (active); with SW-620 colon, -33.3% (active); in the assay on MCF7 breast, -21.1% (active); in the assay with HCT-116 colon it was 4.76% (active); in the assay on HCC-2998 colon, -35.2% (active).
Turning to `COc1ccc(-c2nn(-c3cccc(Cl)c3)cc2/C=C2\C(=N)N(c3ccccc3)N=C2N)cc1`, the growth with T-47D breast is 28.6%; with BT-549 breast, 101%; in the assay with MDA-MB-435 melanoma, 31.3%; in the assay on MCF7 breast it was 26.6%; in the assay with HCT-116 colon it was 51.3%; in the assay on HCC-2998 colon, 0.0499% (active). In addition, the growth in the assay with KM12 colon was -25.2% (active).
With `NS(=O)(=O)c1ccc(N2N=C(c3ccc(Br)cc3)CC2c2cn(-c3ccccc3)nc2-c2ccc(Cl)cc2)cc1` (centres undefined), the growth was 69.2% with T-47D breast; 79.6% in the assay with MDA-MB-435 melanoma; 96.1% in the assay with SW-620 colon; 53.1% in the assay on MCF7 breast; 63% in the assay on HCT-116 colon; 77.8% with HCC-2998 colon. In addition, the growth in the assay with KM12 colon was 74.9%.
On to `COc1ccc(-c2[nH]nc(N)c2-c2cc(OC)c(OC)c(OC)c2)cc1`, for which the growth in the assay on T-47D breast was 52.8%; in the assay with BT-549 breast, 3.37% (active); with MDA-MB-435 melanoma, -69.2% (active); in the assay on MCF7 breast it was 16.3%; with HCT-116 colon it was 6.24% (active); in the assay on HCC-2998 colon it was 1.36% (active). Also, the growth in the assay on KM12 colon was 3.55% (active).
`COc1cc(Nc2ccnc3ccc(Br)cc23)cc(OC)c1OC`: the growth with BT-549 breast was 53.7%; in the assay on MDA-MB-435 melanoma, -41.5% (active); in the assay on SW-620 colon, 19.4%; in the assay with MCF7 breast, 15.5%; with HCT-116 colon, 21.7%; with HCC-2998 colon, 71.4%.
Take `COc1cc(C2C=C(C)N=C3SC=NN32)cc(OC)c1OC` (centres undefined): the growth is 109% in the assay with T-47D breast; 141% in the assay on BT-549 breast; 104% in the assay on MDA-MB-435 melanoma; 98.9% with MCF7 breast; 111% in the assay on HCT-116 colon; 102% in the assay with HCC-2998 colon. In the assay on KM12 colon, the growth was 107%.
As to `O=C(O)Cn1ccc2ccccc21`, the growth in the assay with T-47D breast is 135%; in the assay on MDA-MB-435 melanoma it was 108%; in the assay on SW-620 colon, 99.1%; in the assay with MCF7 breast, 96.4%; in the assay on HCT-116 colon, 96.9%; with HCC-2998 colon, 104%. In addition, in the assay on KM12 colon, the growth was 109%.

These data come from PubChem BioAssay (NCI).
